# The list is not random: actives were taken first. Their share in the collection is about 8.1%.
# RORg inh – qHTS for inhibitors of ROR gamma transcriptional activity | Nuclear receptor ROR-gamma (Mus musculus), P51450 | Drosophila S2 Gal4-RORgamma UAS-luciferase reporter, 20 h | Potency, µM (series often up to 53.6 µM), for inactives: at the top dose activity change, negative = inhibition, most hits filed as inhibitors | hit rate 5.4% among 310,000; further: on the % scale 0 is the no-effect control and ±100 the full control effect; nearly all actives have a fitted effect of over 60% in size
# Target sequence (P51450 whole entry, looked up, the tested form may be a part): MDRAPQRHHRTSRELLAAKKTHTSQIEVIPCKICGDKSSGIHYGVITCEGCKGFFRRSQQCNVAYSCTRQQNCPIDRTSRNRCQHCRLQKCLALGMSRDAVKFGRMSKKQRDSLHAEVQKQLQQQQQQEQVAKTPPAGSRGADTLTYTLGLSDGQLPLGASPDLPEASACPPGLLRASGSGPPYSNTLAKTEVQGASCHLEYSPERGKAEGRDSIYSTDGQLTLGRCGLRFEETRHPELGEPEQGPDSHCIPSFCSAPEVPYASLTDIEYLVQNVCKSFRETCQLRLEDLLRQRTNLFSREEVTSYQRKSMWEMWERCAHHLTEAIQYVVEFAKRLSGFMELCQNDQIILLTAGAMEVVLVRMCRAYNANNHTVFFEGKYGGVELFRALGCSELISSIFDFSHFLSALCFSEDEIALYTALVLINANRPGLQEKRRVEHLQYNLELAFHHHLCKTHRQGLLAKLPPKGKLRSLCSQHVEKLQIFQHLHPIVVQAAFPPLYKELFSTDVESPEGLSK
#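 Compounds are pin-transferred onto Drosophila Schneider cells expressing a copper-inducible Gal4–ROR gamma transactivation domain fusion. After 1 hr, copper sulfate is added to 700 uM final; luciferase is read 20 hr later.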
# PINK1 expr mod – A Quantitative High throughput Screen to Identify Chemical Modulators of PINK1 Expression; PINK1 immunofluorescence, high-content cytometry, 24 h; Potency, µM (top dose mostly 76.6 µM), for the others: at the top dose activation (PINK1 increase), most hits filed as activators; hit rate 0.2% among 410,000; active means well fitted activation curve with a large enough effect; inconclusive means small, poorly fitted or top-dose-only effect; cell line not stated here; further: % of control where 0% means no effect; nearly all actives have a fitted effect of over 65% in size
#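 Decision-based qHTS: stable cells, 24 h exposure to five compound concentrations, CCCP as control. Fixed cells stained for PINK1 plus nuclear, mitochondrial and cell markers, cytometer read.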
# Gal4-VP16 FLuc – VP16 counterscreen qHTS for inhibitors of ROR gamma transcriptional activity | Drosophila S2 Gal4-VP16 UAS-luciferase, luminescence, 20 h | Potency, µM (highest dose often 53.6 µM), without a hit: at the highest dose activity, negative = inhibition, actives largely listed as inhibitors | hit rate 3.5% among 310,000;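 further: Gal4-VP16 expression switched on by copper sulfate through the metallothionein promoter; on the % scale 0 is the no-effect control and ±100 the full control effect; nearly all actives have a fitted effect of over 50% in size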
# Epigenetic derep – Quantitative High-Throughput Screen for Regulators of Epigenetic Control | murine LDR cells, GFP reporter derepression, 30 h | Potency, µM (top dose mostly 53.9 µM), without a hit: top-dose GFP activation, most hits filed as activators | hit rate 0.2% among 280,000; further: % of control where 0% means no effect; nearly all actives have a fitted effect of over 60% in size
#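 Readout is the number of GFP-expressing murine LDR cells, counted by cytometry following washing. Cells were treated with compound for 30 h at 37 C; the stably integrated CMV-GFP locus is normally silent.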
# Sfp PPTase inh – qHTS Assay for Inhibitors of Bacillus subtilis Sfp phosphopantetheinyl transferase (PPTase). 4'-phosphopantetheinyl transferase ffp (Bacillus subtilis), Q9F4F7. Biochemical Sfp PPTase activity, qHTS. Potency, µM, for the others: largest response in the series, negative = inhibition, usual class: inhibitors. hit rate 3.5% among 310,000;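 further: the enzyme is Sfp with the accession as filed and its product quenches rhodamine fluorescence; 0% = enzyme reaction without inhibitor and -100% = no enzyme wells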
#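 Step 1, compound plus 15 nM Sfp-PPTase, 15 min, room temperature. Step 2, add rhodamine-CoA (5 uM) and BHQ-2-YbbR (12.5 uM). Step 3, read 525/598 nm fluorescence at 0 and 30 min.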
# ClpP mod – qHTS Assay for Activators of ClpP; ATP-dependent Clp protease proteolytic subunit (Bacillus subtilis (strain 168)), P80244; purified B. subtilis ClpP, FRET peptide cleavage, 20 min; Potency, µM (titrated, usually from 57.5 µM), inactives show top-dose activity change, negative = active; hit rate 1.9% among 340,000; AID 651965, 2013; active means well fitted falling curve with a large enough effect; inconclusive means small, poorly fitted or top-dose-only effect; inactive means no such curve, though single readings can be large or run the other way; further: the source files actives as falling curves though it sought activators and does not explain the sign; nearly all actives have a fitted effect of over 65% in size
# Target sequence (P80244 whole entry, looked up): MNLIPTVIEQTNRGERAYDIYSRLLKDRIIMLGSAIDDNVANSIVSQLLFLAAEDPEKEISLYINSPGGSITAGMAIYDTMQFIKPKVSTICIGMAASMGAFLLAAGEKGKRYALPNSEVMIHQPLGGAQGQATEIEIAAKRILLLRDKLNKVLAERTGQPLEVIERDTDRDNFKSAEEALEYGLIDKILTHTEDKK
#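 FRET quenching reversal measured ClpP activation: 10 microg/mL B. subtilis ClpP at pH 8 with the FRET-FV decapeptide, read at 430 nm after 320 nm excitation. The 20-min minus 0-min signal was scaled between DMSO/no-enzyme wells and ADEP (5.8 microM final).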
# * = called active by the depositor; ? = inconclusive; · = not tested or not shown; [ ] = remark or other dose. Unless noted, the call rests on the fitted dose curve; in most records, active means well fitted curve in the direction sought with a large enough effect; inconclusive means small, poorly fitted or top-dose-only effect, or another doubt; inactive means no such curve, though single readings can be large; an effect the other way counts as inactive or inconclusive. Potency means the concentration at half of the fitted maximal effect.
SMILES,RORg inh,PINK1 expr mod,Gal4-VP16 FLuc,Epigenetic derep,Sfp PPTase inh,ClpP mod
CCNC(=S)NNC(=O)CCc1nc2cc(Cl)ccc2n(Cc2ccccc2)c1=O,6.3µM*,-1%,-10%,·,4%,·
Cc1cc(Nc2ccc(C)c(Cl)c2)n2nc(-c3ccccc3)nc2n1,·,?,·,11µM*,·,4%
O=C(N/N=C/c1ccc(O)cc1)c1cc(-c2ccccc2)nc2ccccc12,-21%,3%,28%,·,1%,109%
CC(=O)SC1CC(=O)N(c2c(C)cccc2C)C1=O (stereo not drawn),10µM*,2%,?,-2%,3%,·
c1nnc2c3c4c(sc3ncn12)CCCC4,-19%,·,5%,0%,10%,·
CCC(=O)NC(=S)NNC(=O)c1ccccc1[N+](=O)[O-],18µM*,-1%,-15%,5%,10µM*,-1%
Cc1ccc(NC(=O)CN2C(=O)C(c3ccccc3)=NC2(C)C)cc1C,·,0%,·,5%,·,-2%
O=C(c1cc(-c2ccc(Br)cc2)on1)N1CCCCCC1,-1%,9%,?,·,11%,·
CCOC(=O)c1c(NC(=O)c2ccoc2C)sc(C)c1C,-13%,-1%,-3%,-1%,?,8.9µM*
Cc1cccc(NC(=S)NNC(=O)Cc2ccccc2)c1,11µM*,0%,?,0%,21%,1%
COCC1CCCN(Cc2ccc3c(c2)CN(C(=O)c2cn4ccc(C)cc4n2)CCO3)C1 (stereo not drawn),·,1%,·,·,·,·
CCOC(=O)c1c(C)oc2nc(C)nc(NCC3CCN(Cc4ccccc4C)CC3)c12,·,0%,·,11%,·,0%
CCOC(=O)[C@H](Cc1ccc(O)cc1)NC(=O)c1ccccc1,1.4µM*,·,?,·,4%,·
COc1ccc(CNC(=O)C2=C(C)C(=O)OC23CCCCC3)cc1OC,·,1%,·,3%,·,-1%
Cc1ccc(Sc2c([N+](=O)[O-])c(=O)n(C)c3ccccc23)cc1,11µM*,1%,7.1µM*,·,10%,-1%
O=[N+]([O-])c1cc([N+](=O)[O-])c2c(=Nc3ccccc3)n(-c3ccccc3)n(O)c2c1,13µM*,-1%,?,-2%,?,·
COc1ccc(C(CCNCc2ccccc2)c2ccc(F)cc2)cc1 (stereo not drawn),-6%,-3%,-8%,1%,3%,0%
CN(C)C1=NC(=O)/C(=C/c2ccc(-c3ccc(S(N)(=O)=O)cc3)o2)S1,-8%,·,0%,·,35µM*,·
COc1ccc(OC)c(NC(=O)c2cnc(Nc3ccccc3OC)c3ccccc23)c1,-12%,?,-13%,1%,0%,35µM*
Cc1noc(-c2ccc(-c3noc(-c4ccccc4)n3)cc2)n1,·,4%,·,0%,·,-1%
Oc1cccc(/C=N/NC(=S)NCCN2CCOCC2)c1O,7.1µM*,0%,?,1%,7%,-5%
CCN1/C(=N\N)c2cccc3cccc1c23,-4%,2%,-7%,1%,35µM*,0%
COc1cc(N=c2c([N+](=O)[O-])nn(-c3ccc4c(c3)OCCO4)n2O)cc(OC)c1,15%,-2%,-18%,1%,-4%,-2%
Cc1ccccc1OCC(=O)Nc1nnc(SCc2cc(=O)n3cc(Cl)ccc3n2)s1,·,?,·,0%,·,-5%
CC1=CCCC(C)(C)C1/C=C/C(C)=N/NC(=O)c1ccncc1 (stereo not drawn),2.8µM*,4%,?,0%,6%,·
SMILES,RORg inh,PINK1 expr mod,Gal4-VP16 FLuc,Epigenetic derep,Sfp PPTase inh,ClpP mod
Cc1nc(Cl)sc1C(=O)Nc1ccc(Cl)cc1,?,-1%,22%,7%,21%,28µM*
CC(C)c1ccc(N=Cc2c(O)c3ccccc3oc2=O)cc1,·,1%,·,·,45µM*,-13%
O=C(O)CSc1nnc(CNc2cccc(C(F)(F)F)c2)n1Cc1ccco1,-19%,1%,4%,1%,40µM*,-5%
COc1ccccc1-c1nc(C#N)c(N2CCC(Cc3ccccc3)CC2)o1,-10%,1%,-2%,-1%,-13%,-13%
CCOc1ccc(-n2c(Cc3ccccc3)nnc2SCc2c(C)noc2C)cc1,-1%,2%,1%,-2%,-1%,2.8µM*
C=CCn1c(C)cc(C2=NNC(=Nc3ccc(C)cc3)SC2)c1C,39%,0%,4%,0%,79µM*,·
Cc1ccc(S(=O)(=O)N(C)C)cc1NC(=S)Nc1cccc2ccccc12,?,-1%,?,·,-26%,4%
CCc1ccc(CNC(=O)c2c3c(nc4ccccc24)C(=O)N(C2CCCCC2)C3)cc1,·,1%,·,0%,·,-21%
CCOCC(=O)Nc1nc2ccccc2s1,?,-3%,?,7%,50µM*,0%
O=c1cnc2ccccc2n1Cc1ccc(Br)cc1,?,7%,19%,·,8%,·
CCCC1=NN(C(=O)Cc2ccc([N+](=O)[O-])cc2)C(O)(C(F)(F)F)C1 (stereo not drawn),20µM*,1%,?,-3%,14%,·
COc1ccc(Br)cc1CNC(=O)CCSCc1ccc(Cl)cc1,·,3%,·,3%,·,0%
COc1ccc(Cc2nnc(NC(=O)CSc3ccc(Cl)cc3)s2)cc1OC,13µM*,·,?,0%,2%,·
O=C(NC(NC(=S)Nc1c(Cl)cc(Cl)cc1Cl)C(Cl)(Cl)Cl)OCc1ccccc1 (stereo not drawn),7.1µM*,?,5.6µM*,3%,?,-8%
COc1ccc(OC)c(CN2CCOc3ccc(C(O)c4cccnc4)cc3C2)c1 (stereo not drawn),·,0%,·,·,·,·
Nc1ccc(Cc2ccc(C=O)cc2)cc1,·,·,·,·,·,0%
C=CCc1cccc2cc(C(=O)O)c(=O)oc12,3%,-1%,-1%,0%,13%,-19%
CCN(CC)CCCNC(=O)C1CCN(S(=O)(=O)CC)CC1,·,2%,·,6%,·,-2%
COc1ccc(-c2nnc(SCC(=O)Nc3ccc(Cl)cc3)n2C)cc1,-24%,-4%[38.3 µM],-9%,-10%,14%,-1%
